These results are taken from PubChem BioAssay (NCATS).

Values joined by “and” are separate entries in the source; they are usually repeats but may differ in a detail not shown here. Equal entries are not always repeated. Records with an inconclusive call do not appear. A number with no mark means an inactive call. Active and inactive are the calls of the source. Calls follow the shape of the dose curve; as a rule, active = well fitted inhibition curve with a large enough effect; inconclusive = small, poorly fitted or top-dose-only effect; inactive = flat fitted curve, though single readings scatter.

In experiment [1] the test system is CRL-7250. The experiment can be described thus: Cytotoxic Profiling of Annotated Libraries Using Quantitative High-Throughput Screening (AID 1296008). As to max response: % is scaled to controls: 0 for no effect and ±100 for the full control effect. As to conditions: Five cell lines viability, CellTiter-Glo ATP luminescence, 48-72 h; max response: stronger effect = lower value. Put shortly: (§1)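 Compounds were pin-transferred onto cells and incubated 48 or 72 hr at 37 degree Celsius, 95% humidity. CellTiter-Glo was added, plates sat 10 min at room temperature, then ATP-coupled luminescence was imaged as the viability read-out.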
On the technique in general: Cellular ATP, detected with luciferase, serves as a proxy for viable cell number.

Experiment [2] concerns HEK293. The experiment is described as above. The following applies: Five cell lines viability, CellTiter-Glo ATP luminescence, 48-72 h; max response: stronger effect = lower value. Put shortly: as §1
The test system of experiment [3] is HaCat. The description is as above. As to conditions: Five cell lines viability, CellTiter-Glo ATP luminescence, 48-72 h; max response: stronger effect = lower value. Put shortly:
as §1

The subject of experiment [4] is KB-3-1. The experiment is described as above. As to conditions: Five cell lines viability, CellTiter-Glo ATP luminescence, 48-72 h; max response: stronger effect = lower value. Put shortly:
as §1

The test system of experiment [5] is NIH3T3. The description is as above. As to conditions: Five cell lines viability, CellTiter-Glo ATP luminescence, 48-72 h; max response: stronger effect = lower value. In a few lines: as §1
Experiment [6] deals with MCC-13. The experiment can be described thus: qHTS assay to identify novel small-molecules to repurpose for Merkel cell carcinoma treatment (AID 1296009). As to conditions: MCC and control cell lines, CellTiter-Glo viability, 72 h; series mostly up to 46 µM. Put shortly: (§2)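 Viability readout: ATP luminescence (CellTiter-Glo) after 72 hr drug exposure at 37 degree celsius. Dose-response format was 8 points for NPC and 11 points for MIPE; data normalized to in-plate controls.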
Background: Quantitative high-throughput screening tests each substance at several concentrations.

The subject of experiment [7] is MCC-26. The experiment is described as above. As to conditions: MCC and control cell lines, CellTiter-Glo viability, 72 h; series mostly up to 46 µM. In a few lines:
as §2

Experiment [8] deals with HACAT. The experiment is described as above. As to conditions: MCC and control cell lines, CellTiter-Glo viability, 72 h; series mostly up to 44.8 µM. In a few lines:
as §2

The test system of experiment [9] is W2. Description: qHTS profiling for inhibitors of Plasmodium falciparum proliferation (AID 504749). As to conditions: P. falciparum in erythrocytes, SYBR Green DNA, 72 h; series mostly up to 28.7 µM. Put shortly: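 Quantitative HTS: compounds pinned into medium, infected erythrocytes added (0.3% parasitemia, 2.5% hematocrit), 72 h culture at 37 C under 5% CO2. Saponin/Triton lysis with SYBR Green I, overnight RT, then fluorescence read.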
Also: nearly all actives have a fitted effect of over 60% in size.
Potency is read from the fitted curve at half-maximal effect.

In the case of `CN(C)Cc1c(C(=O)NCCOc2ccc(C(=O)NO)cc2)oc2ccccc12`, the Potency was 4.69 µM (active) and 4.61 µM (active) in [1]; 1.87 µM (active) and 1.16 µM (active) in experiment [2]; 4.11 µM (active) in [3]; 1.48 µM (active) and 1.3 µM (active) in experiment [4]; 3.72 µM (active) and 3.26 µM (active) in [5]; 8.33 µM (active) in [6]. For the same molecule, in experiment [7], the Potency was 7.43 µM (active).
Take `CN1CCC(CNc2ccc3ncc(-c4cccc(OC(F)(F)F)c4)n3n2)CC1`: the Potency is 4.69 µM (active) in [1]; 23.5 µM (active) in experiment [2]; 13.2 µM (active) and 16.4 µM (active) in experiment [3]; 20.9 µM (active) in [4]. Besides, the Potency entry in experiment [6] and in experiment [7] was “inactive” each time.
In the case of `Cc1ccc(S(=O)(=O)Nc2cc(Cl)ccc2C(=O)Nc2nc(-c3ccccc3)cs2)cc1`, the figures for the max response in experiment [1] and in experiment [4] were 3.55% and -7.08%, respectively. For the same molecule, in experiment [2], the Potency was 11.8 µM (active). Also, the outcome in experiment [3] was inactive. Moreover, the Potency result in experiment [8], in experiment [6] and in experiment [7] was “inactive” throughout.
In the case of `CN(C)CCCN=c1c2ccccc2n(C)c2[nH]c(=O)n(C)c(=O)c12`, the Potency in [1] is 11.8 µM (active); in experiment [2], 5.26 µM (active); in experiment [3] it was 18.7 µM (active); in [5], 23.5 µM (active).
With `CCS(=O)(=O)c1cccc(-c2cc(C(=O)NC3CCN(C)CC3)c(C)c3[nH]c4ncc(C)cc4c23)c1`, the Potency is 1.28 µM (active) in experiment [1]; 1.87 µM (active) and 2.02 µM (active) in [2]; 4.18 µM (active) and 1.61 µM (active) in [3]; 1.18 µM (active) and 904 nM (active) in experiment [4]; 10.5 µM (active) and 5.7 µM (active) in experiment [5]; 4.69 µM (active) in experiment [7].
As to `COC(=O)C[C@](O)(CCCC(C)(C)O)C(=O)O[C@@H]1C(OC)=C[C@]23CCCN2CCc2cc4c(cc2[C@H]13)OCO4`, the Potency in [9] is 0.0301 µM (active). The max response in experiment [1] is 3.78%; in experiment [2], -7.61%; in [5], 2.2%. In experiment [3], the molecule was called inactive. Moreover, the Potency result in [8], in experiment [6] and in experiment [7] was “inactive” in each case.
For `Nc1cccc(-c2cc3c(Oc4cccc(O)c4)ncnc3[nH]2)c1`, the Potency is 14.8 µM (active) in experiment [1]; 20.9 µM (active) and 18.4 µM (active) in [2]; 2.96 µM (active) in experiment [3]; 3.72 µM (active) and 4.61 µM (active) in [5]; 18.7 µM (active) in experiment [7].
`CN1CCN(c2cc(C(=O)Nc3ccc4c(c3)-c3c(c(C(N)=O)nn3-c3ccc(F)cc3)CC4)c(Cl)cn2)CC1`: the max response in [1] was -32.2%. Also, in experiment [2], the Potency was 20.9 µM (active). Also, the call in experiment [3] was inactive. For the same molecule, the Potency entry in [8] and in experiment [6] was “inactive” throughout.
For the molecule `CC(C)C[C@H](NC(=O)CNC(=O)c1cc(Cl)ccc1Cl)B(O)O`, the Potency in experiment [1] is 1.48 µM (active); in experiment [2], 1.18 µM (active); in [3] it was 3.72 µM (active); in experiment [5], 0.662 µM (active); in experiment [7] it was 0.526 µM (active).
Turning to `CC(=O)OCCN1C(=O)c2c(C)nc3ccc(S(=O)(=O)N4CCOCC4)cc3c2C1=O`, the max response is -12.8% in [1], -2.2% in experiment [2], 1.24% in experiment [3] and 2.81% in experiment [5]. Further, the call in [4] was inactive. Besides, the Potency entry in experiment [6] and in [7] was “inactive” in each case.
Turning to `CC(NCc1ccc2c(c1)nc(NC(=O)c1ccc(-c3cn[nH]c3)s1)n2CC(C)(C)O)C(C)(C)C` (stereo not drawn), the Potency was 0.296 µM (active) in experiment [1]; 0.132 µM (active) in [2]; 0.743 µM (active) in [3]; 0.209 µM (active) in experiment [4]; 0.59 µM (active) in experiment [5]; 2.35 µM (active) in experiment [6]. For the same molecule, the Potency in experiment [7] was 1.48 µM (active).
Consider `Cc1c(CN2CCN(S(C)(=O)=O)CC2)sc2c(N3CCOCC3)nc(-c3cnc(N)nc3)nc12`, for which the Potency is 166 nM (active) and 259 nM (active) in [1]; 59 nM (active) and 326 nM (active) in [2]; 0.0418 µM (active) in experiment [3]; 0.0833 µM (active) in experiment [4]; 148 nM (active) and 517 nM (active) in experiment [5]; 0.833 µM (active) in [7].
On to `COc1cc(C(=O)N2CCC(N3CCN(C)CC3)CC2)ccc1Nc1ncc2c(n1)N(C)c1ccccc1C(=O)N2C`, for which the Potency in [1] was 3.66 µM (active); in experiment [2], 11.8 µM (active) and 9.2 µM (active); in experiment [4], 14.8 µM (active) and 16.4 µM (active); in [5] it was 13 µM (active). Also, the Potency result in experiment [6] is “inactive”.
On to `CC1(C)CCC(c2ccc(Cl)cc2)=C(CN2CCN(c3ccc(C(=O)NS(=O)(=O)c4ccc(N[C@H](CCN5CCOCC5)CSc5ccccc5)c(S(=O)(=O)C(F)(F)F)c4)cc3)CC2)C1`, for which the max response in [1] is 3.93%; in experiment [4] it was -2.09%. Besides, the Potency entry in experiment [6] and in experiment [7] was “inactive” in each case.
For `COc1cc2c(Oc3ccc4[nH]c(C)cc4c3F)ncnc2cc1OCCCN1CCCC1`, the Potency in [1] was 8.2 µM (active); in [3], 8.33 µM (active) and 7.31 µM (active); in experiment [5], 1.87 µM (active) and 2.06 µM (active). Besides, the Potency result in experiment [6] was “inactive”.
For the molecule `Nc1ncnc2c1c(-c1cccc(OCc3ccccc3)c1)cn2C1CC(CN2CCCC2)C1` (stereo not drawn), the Potency in [2] was 13.2 µM (active) and 5.17 µM (active); in experiment [4], 18.7 µM (active); in [5] it was 14.8 µM (active) and 16.4 µM (active). For the same molecule, the max response in experiment [3] is -11.4%. Further, the molecule was called inactive in experiment [3]. Also, the Potency entry in experiment [8] and in [6] was “inactive” throughout.
